The panel holds about 83,000 compounds, 20% with a hit somewhere; the sample as a whole holds those more often.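 Compound tested at a single concentration for 48 hours in 96-well plates; a percent growth value below 10 was scored as active.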 Unmarked numbers belong to inactive results. The source made the active and inactive calls.

For one test, the system named is SN12C renal. Briefly: NCI-60 one-dose screen, 48 h (100 = growth as untreated, 0 = no growth, -100 = all killed). As to conditions: 10 µM unless noted.
As to `CCCCCCCCCCCCNC(=O)[C@H]1CSC(c2cc3ccccc3s2)N1` (stereo partly specified), the growth was -16.1% (active).

On to `COc1cc(Nc2ncccc2C(=O)NCc2cn(Cc3cccc(Oc4ccccc4)c3)nn2)cc(OC)c1`, for which the growth is 42.9%.

Turning to `Cc1ccc(Cc2c(C=O)nc(N)[nH]c2=O)c2ccccc12`, the growth is 96.9%.

On to `COc1cc(/C=C/C(=O)c2cccc(-n3cc(-c4cc(OC)c(OC)c(OC)c4)[nH]c3=O)c2)cc(OC)c1OC`, for which the growth was 11.5%.

As for `CCCCCCCCCCCCNC(=O)[C@H]1CSC(c2ccsc2)N1` (stereo partly specified), the growth was -87% (active).

As to `O=c1[nH]c(NCc2ccccc2)nc2nc(Nc3ccc(NC(=S)Nc4ccccc4)cc3)nc(-c3ccc(O)cc3O)c12`, the growth is 97.4%.

Consider `CCC(C)/C(=C\C#N)NCCCN/C(=C/C#N)C(C)CC` (stereo unspecified), for which the growth was 99.7%.

`Oc1ccccc1/C=N/NC(=S)NC1CC2C=CC1C2` (stereo unspecified): the growth was 92.8%.

Regarding `COc1ccc(OC)c(C2OC(c3ccc4ccccc4c3O)=NN2C(C)=O)c1` (stereo unspecified), the growth was 80.6%.

Regarding `CN1CCN(Cc2ccc(NC(=O)c3cncc(C#Cc4cnc(N)c5cnccc45)c3)cc2C(F)(F)F)CC1`, the growth is 5.24% (active).

`COC(OC)c1ccccc1`: the growth was 102%.

As for `CC(C)CSc1nc(NN)c(C#N)c(-c2ccc(F)cc2)n1`, the growth is 79.9%.

On to `COc1cc2c(cc1OCCCN1CCN(CCCn3c4ccccc4c4ccccc43)CC1)N=C[C@@H]1CCCN1C2=O`, for which the growth was -47.9% (active).

In the case of `O=C(Nc1ccncc1)C(=O)c1cn(S(=O)(=O)c2ccc(Oc3ccccc3)cc2)c2ccccc12`, the growth is 84.9%.

For the compound `COc1ccc(-c2ccc(C)n2-c2ccc(-c3nc4cc(Cl)ccc4s3)cc2)cc1`, the growth was 90.5%.

Consider `CC1(C)C(=O)/C(=C\c2ccc(C(F)(F)F)cc2)C[C@]2(C)[C@H]3CC[C@@H]4[C@H]5[C@H](C(=O)/C=C/c6ccc(C(F)(F)F)cc6)CC[C@]5(CO)CC[C@@]4(C)[C@]3(C)CC[C@@H]12`, for which the growth was 91.8%.

`O=C(NCc1cn(Cc2cccc(Oc3ccccc3)c2)nn1)c1cccnc1Nc1ccc(F)cc1`: the growth is 44.4%.

In the case of `Cc1ccc(-c2cc3nc(C(Cl)Cl)nc(-c4ccccc4C)n3n2)cc1`, the growth was 86.7%.

For `COc1ccc(S(=O)(=O)n2cc(C(=O)C(=O)Nc3ccncc3)c3ccccc32)cc1F`, the growth is 73.7%.

Turning to `CCOC(=O)C1=C(C)NC(C)=C(C(=O)OCC)C1(C)C`, the growth is 97%.

Consider `O=c1[nH]c(Nc2ccc(S(=O)(=O)O)cc2)nc2nc(Nc3ccc(NC(=S)Nc4ccccc4)cc3)nc(-c3ccc(O)cc3O)c12`, for which the growth was 98.5%.

The next test deals with UO-31 renal. The test is described as above. The following applies: 10 µM unless noted.
For `O=C(c1ccccc1)C1OC1c1ccc([N+](=O)[O-])cc1` (stereo unspecified), the growth is 136%.

Take `Nc1cccc(Cl)c1N`: the growth was 71.2%.

As to `CCN(CC)CCOc1ccc(Cl)c(C)c1`, the growth is 86.5%.

On to `CC(=O)Nc1scc[n+]1Cc1ccccc1`, for which the growth was 91.1%.

For the compound `CCCCN(CCCC)C(=N)c1ccnc2ccccc12`, the growth was 89.7%.

Consider `O=C(Oc1ccccc1[N+](=O)[O-])C1CCCN1C(=O)OCc1ccccc1` (stereo unspecified), for which the growth is 90.1%.

Regarding `CCN(CC)c1ccc(CNc2ccnc3ccccc23)cc1`, the growth was 31.6%.

Take `CC1=C(C#N)C(=O)NC(C)C1` (stereo unspecified): the growth was 94.9%.

As to `CC1CCC(C)N(C)C1` (stereo unspecified), the growth is 84.6%.

For `COC(=O)c1cccc2c1N(C)c1c(cccc1C(=O)OC)CC2`, the growth is 101%.

Turning to `CN(C)c1cccc2c(S(=O)(=O)/N=C(\N)Nc3nc4ccccc4s3)cccc12`, the growth is 56.8%.

As for `Nc1cc2c(cc1C(=O)c1cccc(F)c1)OCCO2`, the growth is 68.8%.

Turning to `O=C(Nc1ccc(NCCN2CCOCC2)nc1)c1ccc([N+](=O)[O-])cc1`, the growth was 96.2%.

On to `COP(=O)(OC)/C(=N\NS(=O)(=O)c1ccc(C)cc1)c1ccccc1`, for which the growth is 92.6%.

Consider `CC(=O)Nc1ccc(/C=C/C(=O)c2ccccc2)cc1`, for which the growth was 71.3%.

Turning to `COc1ccc(CCNC2=CC(=O)CCC2)cc1OC`, the growth is 81.2%.

As for `CCCCCCCCCCCCNC(=O)[C@H]1CSC(c2cc3ccccc3s2)N1` (stereo partly specified), the growth is -82.6% (active).

On to `COc1cc(Nc2ncccc2C(=O)NCc2cn(Cc3cccc(Oc4ccccc4)c3)nn2)cc(OC)c1`, for which the growth is 49.8%.

For the compound `Cc1ccc(Cc2c(C=O)nc(N)[nH]c2=O)c2ccccc12`, the growth was 81.2%.

As to `COc1cc(/C=C/C(=O)c2cccc(-n3cc(-c4cc(OC)c(OC)c(OC)c4)[nH]c3=O)c2)cc(OC)c1OC`, the growth was 6.2% (active).

As to `CCCCCCCCCCCCNC(=O)[C@H]1CSC(c2ccsc2)N1` (stereo partly specified), the growth is -99.6% (active).

With `O=c1[nH]c(NCc2ccccc2)nc2nc(Nc3ccc(NC(=S)Nc4ccccc4)cc3)nc(-c3ccc(O)cc3O)c12`, the growth was 78.5%.

With `CCC(C)/C(=C\C#N)NCCCN/C(=C/C#N)C(C)CC` (stereo unspecified), the growth is 82.4%.

Turning to `Oc1ccccc1/C=N/NC(=S)NC1CC2C=CC1C2` (stereo unspecified), the growth was 49.8%.

As to `CN1CCN(Cc2ccc(NC(=O)c3cncc(C#Cc4cnc(N)c5cnccc45)c3)cc2C(F)(F)F)CC1`, the growth was -21.1% (active).

As for `COC(OC)c1ccccc1`, the growth is 85.4%.

`CC(C)CSc1nc(NN)c(C#N)c(-c2ccc(F)cc2)n1`: the growth was 55.8%.

As to `COc1cc2c(cc1OCCCN1CCN(CCCn3c4ccccc4c4ccccc43)CC1)N=C[C@@H]1CCCN1C2=O`, the growth was -91.7% (active).

For the compound `O=C(Nc1ccncc1)C(=O)c1cn(S(=O)(=O)c2ccc(Oc3ccccc3)cc2)c2ccccc12`, the growth was 62.3%.

`COc1ccc(-c2ccc(C)n2-c2ccc(-c3nc4cc(Cl)ccc4s3)cc2)cc1`: the growth was 85%.

Take `O=C(NCc1cn(Cc2cccc(Oc3ccccc3)c2)nn1)c1cccnc1Nc1ccc(F)cc1`: the growth is 59.3%.

With `Cc1ccc(-c2cc3nc(C(Cl)Cl)nc(-c4ccccc4C)n3n2)cc1`, the growth was 75.3%.

For the compound `COc1ccc(S(=O)(=O)n2cc(C(=O)C(=O)Nc3ccncc3)c3ccccc32)cc1F`, the growth is 81.8%.

With `CCOC(=O)C1=C(C)NC(C)=C(C(=O)OCC)C1(C)C`, the growth is 100%.

Turning to `O=c1[nH]c(Nc2ccc(S(=O)(=O)O)cc2)nc2nc(Nc3ccc(NC(=S)Nc4ccccc4)cc3)nc(-c3ccc(O)cc3O)c12`, the growth was 73.9%.
